Measurements taken from the antibiotic and cytotoxicity screens of Wong et al. (2023).
Hit rate of the full screen: of about 39,000 compounds, about 3,300 (8.5%) were called active. This excerpt belongs to a sample that is enriched for actives.

Tested on: HepG2
Assay: cytotoxicity call (relative viability < 0.9)
Details: 10 µM

Structure (SMILES)	cytotoxicity call
C[C@H]1CCCCO[C@@H](CN(C)C(=O)Nc2ccc(C(F)(F)F)cc2)[C@@H](C)CN([C@@H](C)CO)C(=O)c2cc(NS(=O)(=O)c3ccc(F)cc3)ccc2O1	inactive
C[C@H](CO)N1C[C@H](C)[C@@H](CN(C)S(=O)(=O)c2ccc(F)cc2)Oc2ccc(NS(C)(=O)=O)cc2C1=O	inactive
O=C(CCCCCCC(=O)Nc1ccccc1O)N/N=C/[C@H](O)[C@@H](O)[C@H](O[C@@H]1O[C@H](CO)[C@H](O)[C@H](O)[C@H]1O)[C@H](O)CO	inactive
C=CC[C@@H](CC(=O)N[C@@H](CO)Cc1ccccc1)C(=O)N1CCC[C@@H]1COC(=O)[C@@H](CC=C)NC(=O)OCC1c2ccccc2-c2ccccc21	inactive
COc1ccc(S(=O)(=O)Nc2ccc3c(c2)C(=O)N([C@@H](C)CO)C[C@H](C)[C@@H](CN(C)Cc2ccc(-c4ccccc4)cc2)O3)cc1	active
C[C@@H]1CN([C@H](C)CO)S(=O)(=O)c2ccc(C#Cc3ccc(F)cc3)cc2O[C@@H]1CN(C)S(C)(=O)=O	inactive
C[C@H](N)CCCP(=O)(O)O	inactive
C[C@@H]1CCCCO[C@H](CN(C)S(=O)(=O)c2cccs2)[C@@H](C)CN([C@H](C)CO)C(=O)c2cc(NC(=O)Nc3ccc(F)cc3)ccc2O1	inactive
CN(C)CCCNC(=O)C[C@H]1CC[C@H]2[C@@H](COc3ccc(NC(=O)c4ccccc4F)cc3C(=O)N2C)O1	inactive
NCCCCCc1nnc(SCC(N)=O)o1	inactive
C[C@H](CO)N1C[C@H](C)[C@H](CN(C)Cc2ccc(C(=O)O)cc2)Oc2ccc(NS(C)(=O)=O)cc2C1=O	inactive
COc1ccc(NC(=O)N(C)C[C@@H]2Oc3ccc(NC(=O)CCCN(C)C)cc3C(=O)N([C@@H](C)CO)C[C@H]2C)cc1	inactive
O=C(C[C@@H]1CC[C@@H]2[C@H](COC[C@@H](O)CN2C(=O)c2ccc3c(c2)OCO3)O1)NCCN1CCCCC1	inactive
O=C(N[C@H]1CCS(=O)(=O)C1)N1CCCCC1	inactive
COCCNC(=O)C[C@@H]1C[C@@H]2c3cc(NC(=O)COC)ccc3O[C@@H]2[C@@H](CO)O1	inactive
CC1=C(C(=O)OCCN(Cc2ccccc2)c2ccccc2)[C@@H](c2cccc([N+](=O)[O-])c2)C(P2(=O)OCC(C)(C)CO2)=C(C)N1.CCO.Cl	inactive
C[C@H]1CCCCO[C@H](CN(C)Cc2ccccc2)[C@@H](C)CN([C@@H](C)CO)C(=O)c2cc(NC(=O)c3ccncc3)ccc2O1	inactive
C[C@@H]1CCCCO[C@@H](CN(C)Cc2ccccc2)[C@@H](C)CN([C@H](C)CO)C(=O)c2cc(NC(=O)Nc3ccccc3)ccc2O1	inactive
C[C@@H]1CN([C@H](C)CO)C(=O)c2cc(NC(=O)NC3CCCCC3)ccc2O[C@H]1CN(C)C(=O)Nc1ccc(C(F)(F)F)cc1	inactive
CCN(CC)CCNC(C(=O)OCCC(C)C)c1ccccc1.Cl.Cl (stereo not given)	inactive
C[C@H]1CCCCO[C@@H](CN(C)C)[C@@H](C)CN([C@@H](C)CO)C(=O)c2cc(NC(=O)CCCN(C)C)ccc2O1	inactive

Structure (SMILES)	cytotoxicity call
COc1ccc(S(=O)(=O)N(C)C[C@@H]2Oc3ccc(NC(=O)C4CC4)cc3C(=O)N([C@@H](C)CO)C[C@@H]2C)cc1	inactive
C[C@H](CO)N1C[C@H](C)[C@@H](CN(C)Cc2ccc(-c3ccccc3)cc2)Oc2ccc(NS(=O)(=O)c3ccc(F)cc3)cc2CC1=O	active
Cc1cc(NC(=O)CSc2nnc[nH]2)no1	inactive
C[C@@H]1CN([C@@H](C)CO)C(=O)c2cc(C#CC3(O)CCCC3)cnc2O[C@@H]1CN(C)C(=O)Cc1cccnc1	inactive
C[C@H]1CN([C@@H](C)CO)C(=O)c2cccc(NC(=O)Nc3cccc4ccccc34)c2O[C@H]1CN(C)CC1CCCCC1	inactive
Cc1ccc(C(=O)N2c3ccccc3Sc3ccccc32)cc1	inactive
C[C@@H]1CN([C@H](C)CO)C(=O)c2cc(NC(=O)C3CCCCC3)ccc2O[C@H]1CN(C)Cc1ccc(-c2ccccc2)cc1	inactive
C[C@@H]1CN([C@H](C)CO)C(=O)c2cc(NC(=O)Nc3ccc(C(F)(F)F)cc3)ccc2O[C@@H]1CN(C)Cc1ccc(C(F)(F)F)cc1	active
CCS(=O)(=O)N1CC[C@]2(CC1)CN([C@@H](CO)c1c2c2ccc(cc2n1C)OC)S(=O)(=O)c1ccccc1	inactive
O=C(C[C@@H]1C=C[C@@H](NC(=O)c2cccnc2)[C@H](CO)O1)NCCN1CCCCC1	inactive
C[C@@H]1CCCCO[C@@H](CN(C)S(=O)(=O)c2ccc(Cl)cc2)[C@H](C)CN([C@H](C)CO)C(=O)c2cc(NS(=O)(=O)c3ccccc3)ccc2O1	active
CC[C@@]1(O)C(=O)OCc2c1cc1n(c2=O)Cc2c-1nc1cc(F)c(C)c3c1c2[C@@H](N)CC3	active
C[C@H](CO)N1C[C@H](C)[C@H](CN(C)S(C)(=O)=O)Oc2ccc(NC(=O)c3ccncc3)cc2CC1=O	inactive
C[C@H](CO)N1C[C@H](C)[C@H](CN(C)Cc2ccc(Cl)c(Cl)c2)Oc2ccc(NC(=O)CCC(F)(F)F)cc2CC1=O	inactive
CC(=O)c1ccc(F)c(Cl)c1	inactive
C[C@@H]1CN([C@@H](C)CO)C(=O)c2cc(NC(=O)Nc3ccccc3)ccc2O[C@@H](C)CCCCO[C@H]1CN(C)S(=O)(=O)c1ccc(Cl)cc1	active
Cc1nc(S(=O)(=O)N[C@H]2CCS(=O)(=O)C2)cn1C	active
C[C@@H]1CCCCO[C@H](CN(C)CC2CC2)[C@H](C)CN([C@@H](C)CO)C(=O)c2cc(NC(=O)Nc3ccc(F)cc3)ccc2O1	inactive
C[C@@H]1CCCCO[C@@H](CN(C)S(C)(=O)=O)[C@H](C)CN([C@@H](C)CO)C(=O)c2cc(NS(=O)(=O)c3ccc(F)cc3)ccc2O1	inactive
COc1ccc(S(=O)(=O)N2C[C@@H](O)COC[C@H]3O[C@@H](CC(=O)N[C@@H]4CCN(Cc5ccccc5)C4)CC[C@@H]32)cc1	inactive
O=[N+]([O-])c1ccc(Oc2ccc(-c3ccccc3)cc2)cc1	active
